# Measurements: PubChem BioAssay
# Activity calls are given as the source filed them. Unless noted, no rule for the calls is given here.
# How the values were obtained:
# [1] = resazurin metabolic signal in HepG2 cells – cell-based, resazurin fluorescence, 24 h, PK04 Diversity Set, profiling panel (AID 1172); conditions: HepG2 viability, higher = more signal; also: test concentration not given here
# [2] = budding yeast growth changes without added modifier – OD600, strain BY4716, 24 h, basal condition, primary screen (AID 1173); conditions: S. cerevisiae BY4716 growth, OD600, 24 h; higher = more signal, called active from +8 up or from −8 down
# [3] = viability profiling in MM1S myeloma cells – cell-based, resazurin fluorescence, basal, 24 h, PK04 Diversity Set, profiling panel (AID 1174); conditions: higher = more signal, called active from +8 up or from −8 down;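 also: MM1S multiple myeloma cell line; test concentration not given here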
# [4] = molecular target: Dihydroorotate dehydrogenase (quinone), mitochondrial (Plasmodium falciparum (isolate 3D7)) (UniProt Q08210); test: inhibition of P. falciparum DHODH – biochemical, C-terminal His tag, absorbance 600 nm, primary screen (AID 1175); conditions: PfDHODH enzyme, DCIP absorbance 600 nm; higher = more signal, called active from +8 up or from −8 down;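 also: recombinant parasite enzyme with a five histidine tag at its C terminus; test concentration not given here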
# Dihydroorotate dehydrogenase (quinone), mitochondrial (Plasmodium falciparum (isolate 3D7)), sequence (Q08210 whole entry, looked up): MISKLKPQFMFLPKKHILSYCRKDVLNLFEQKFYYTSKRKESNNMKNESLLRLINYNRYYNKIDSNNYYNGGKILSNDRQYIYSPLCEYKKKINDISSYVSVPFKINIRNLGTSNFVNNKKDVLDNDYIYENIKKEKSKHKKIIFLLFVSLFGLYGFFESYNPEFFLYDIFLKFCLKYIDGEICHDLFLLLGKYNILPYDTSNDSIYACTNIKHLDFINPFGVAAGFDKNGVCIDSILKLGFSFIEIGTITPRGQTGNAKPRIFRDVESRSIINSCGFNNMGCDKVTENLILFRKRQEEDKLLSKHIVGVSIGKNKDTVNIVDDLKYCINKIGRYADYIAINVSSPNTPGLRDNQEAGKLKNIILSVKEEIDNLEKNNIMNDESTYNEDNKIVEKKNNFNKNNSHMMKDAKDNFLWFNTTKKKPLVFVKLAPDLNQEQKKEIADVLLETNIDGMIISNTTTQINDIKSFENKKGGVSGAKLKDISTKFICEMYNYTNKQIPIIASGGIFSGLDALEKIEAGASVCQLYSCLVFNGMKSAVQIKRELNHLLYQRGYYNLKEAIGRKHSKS
# [5] = inhibition of PAO1 biofilm formation – strain PAO1, LB-PBS medium, absorbance 600 nm, primary screen (AID 1176); also: test concentration not given here; conditions: P. aeruginosa PAO1 growth/biofilm, A600, 12 h; higher = more signal
# [6] = growth modulation of vineyard yeast isolate – strain RM11-1a, OD600, basal, 24 h, primary screen (AID 1177);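 also: cultures grown under basal conditions with no added stressor; test concentration not given here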; conditions: S. cerevisiae RM11-1a growth, OD600, 24 h; higher = more signal, called active from +8 up or from −8 down
# [7] = growth of efflux-deficient E. coli DRC39 – strain DRC39, OD650, 24 h, E. coli filamentation inducers, primary screen (AID 1178);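 also: growth measured as culture turbidity by optical density at 650 nm; test concentration not given here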; conditions: E. coli DRC39 acrAB, higher = more signal, called active from +8 up or from −8 down
# [8] = growth of efflux-deficient E. coli DRC39 – strain DRC39, OD650, 48 h, E. coli filamentation inducers, primary screen (AID 1179);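 also: screen aims at cell division blockers that make cells filament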; conditions: E. coli DRC39 delta-acrAB growth, higher = more signal, called active from +8 up or from −8 down
# [9] = viability profiling in RPMI8226 myeloma cells – cell-based, resazurin fluorescence, basal, 24 h, PK04 Diversity Set, profiling panel (AID 1180); conditions: higher = more signal;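 also: RPMI8826 multiple myeloma cell line at 5000 cells per well; test concentration not given here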
# [10] = molecular target: E3 ubiquitin-protein ligase XIAP (Homo sapiens) (UniProt P98170); test: small molecules binding XIAP protein – biophysical, small-molecule microarray, fluorescence 635 nm, primary screen (AID 1181); conditions: higher = more signal;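 also: score merges 667 nm emission and signal to noise over triplicate slides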
# E3 ubiquitin-protein ligase XIAP (Homo sapiens), sequence (P98170 whole entry, looked up): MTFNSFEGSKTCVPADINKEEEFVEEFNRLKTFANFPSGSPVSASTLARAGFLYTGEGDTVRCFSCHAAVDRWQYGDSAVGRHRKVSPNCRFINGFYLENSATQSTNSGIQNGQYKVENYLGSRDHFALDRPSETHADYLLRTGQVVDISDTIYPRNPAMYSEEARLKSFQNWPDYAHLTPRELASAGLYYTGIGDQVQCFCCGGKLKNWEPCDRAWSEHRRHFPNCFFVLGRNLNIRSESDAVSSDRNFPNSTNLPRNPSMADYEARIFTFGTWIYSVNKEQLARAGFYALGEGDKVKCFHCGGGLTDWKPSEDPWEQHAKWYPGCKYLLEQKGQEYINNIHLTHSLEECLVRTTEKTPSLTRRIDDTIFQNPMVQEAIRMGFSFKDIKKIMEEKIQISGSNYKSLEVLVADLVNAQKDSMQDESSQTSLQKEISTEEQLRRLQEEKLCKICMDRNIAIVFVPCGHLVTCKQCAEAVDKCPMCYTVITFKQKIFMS
SMILES,z-score [1],z-score [2],z-score [3],composite z-score [4],z-score [5],z-score [6],z-score [7],z-score [8],z-score [9],composite z-score [10]
COCCCNC(=O)[C@]1(Cc2ccccc2)N=C(c2ccc(OCCCO)cc2)O[C@@H]1c1ccccc1,0.754,-0.706 (inactive),0.325 (inactive),-0.0882 (inactive),0.494 (inactive),-0.499 (inactive),0.156 (inactive),-1.11 (inactive),0.778,-0.0118
O=C1[C@H]2[C@H]3[C@H](O)[C@H](O)CC(=NO[C@@H]4O[C@H](CO)[C@@H](O)[C@H](O)[C@H]4O)[C@H]3CC[C@H]2C(=O)N1Cc1ccccc1,0.835,-0.816 (inactive),-0.183 (inactive),-0.592 (inactive),-0.0728 (inactive),-1.1 (inactive),-0.395 (inactive),0.355 (inactive),0.797,0.0153
CC(=O)OC[C@H]1O[C@H](C#CCCCc2ccccc2)C=C[C@@H]1OC(C)=O,-0.22,-2.31 (inactive),-4.16 (inactive),-0.791 (inactive),-0.0569 (inactive),0.291 (inactive),0.387 (inactive),-0.0416 (inactive),-2.47,0.072
CCCNC(=O)OC[C@H]1O[C@H](CCON=C2[C@H]3CCn4c(=O)n(-c5ccccc5)c(=O)n4[C@H]3[C@H](O)[C@@H]3O[C@H]23)C=C[C@@H]1Oc1ccc(OC)cc1,-0.633,-0.521 (inactive),-1.52 (inactive),0.017 (inactive),0.0767 (inactive),0.12 (inactive),0.621 (inactive),1.13 (inactive),-2.05,-0.2
C[C@H]1CC[C@@H](C(=O)O)N[C@@H]1c1ccc(C#CCN(C)C)cc1,0.378,-1.07 (inactive),0.584 (inactive),0.666 (inactive),-0.458 (inactive),-0.191 (inactive),0.554 (inactive),0.15 (inactive),0.22,0.256
CCOC(=O)[C@H](Cc1ccccc1)NC(=O)CCC1CC(OC(=O)NCc2ccc3c(c2)OCO3)CC2(CCCC(COC(=O)NCC3CCCCC3)O2)O1 (stereo not given in full),1.19,-0.653 (inactive),0.625 (inactive),-0.0475 (inactive),-0.695 (inactive),0.104 (inactive),0.0066 (inactive),0.216 (inactive),0.419,0.257
Cc1ccc(C2CC=C(C(=O)O)CN2S(=O)(=O)c2ccc(C)cc2)cc1 (stereo not given),-0.719,-0.0489 (inactive),-0.955 (inactive),1.23 (inactive),0.396 (inactive),0.603 (inactive),-0.799 (inactive),-1.52 (inactive),-1.54,-0.102
C#CCCCON=C1C[C@@H](O)[C@@H](O)[C@@H]2[C@@H]3C(=O)N([C@@H](C)c4ccccc4)C(=O)[C@@H]3CC[C@H]12,-0.331,-1.27 (inactive),0.8 (inactive),-2.87 (inactive),-0.389 (inactive),-1.35 (inactive),-0.0604 (inactive),-0.12 (inactive),0.357,0.0537
COC(=O)[C@]1(CO)N=C(c2ccc(OCCCO)cc2)O[C@@H]1c1ccccc1N=[N+]=[N-],-0.318,-0.114 (inactive),-0.198 (inactive),0.482 (inactive),0.205 (inactive),-0.709 (inactive),-0.131 (inactive),0.57 (inactive),-0.459,0.964
COCCCNC(=O)[C@@]1(Sc2ccc(C)cc2)CC(=O)N(Cc2ccccc2)[C@@H]1c1ccc(CO)cc1I,0.121,-3.62 (inactive),-2.46 (inactive),-0.666 (inactive),-0.549 (inactive),-1.02 (inactive),0.283 (inactive),0.264 (inactive),-1.78,0.106
C=CCOC(=O)[C@H]1[C@@H]2C(=O)O[C@@H](c3ccccc3)[C@@H](c3ccccc3)N2[C@@H](c2ccc(OCCOC(=O)[C@H]3C[C@H]4C(=O)N[C@@H](Cc5ccccc5)C(=O)N4[C@H]3c3ccc(O)cc3)cc2)[C@]12C(=O)Nc1ccccc12,0.696,1.32 (inactive),1.17 (inactive),-0.869 (inactive),2.64 (inactive),1.71 (inactive),-0.38 (inactive),0.124 (inactive),1.74,0.0015
CO[C@H]1COC(=O)[C@H](C)NC(=O)[C@@H](C)COC(=O)CC=C[C@@H]1C,-0.279,-0.518 (inactive),0.0346 (inactive),-0.0114 (inactive),-0.443 (inactive),-0.477 (inactive),0.327 (inactive),1.3 (inactive),0.0991,0.0593
CO[C@@H]1COC(=O)CCC[C@@H](C)[C@H](OC)COC(=O)CCC[C@H]1C,0.733,1.47 (inactive),0.367 (inactive),-0.0732 (inactive),-0.667 (inactive),1.6 (inactive),0.265 (inactive),-0.65 (inactive),0.276,-0.256
COC(=O)CC1OC1[C@H](C)[C@@H](OC)C(C)C (stereo not given in full),-0.863,-4.59 (inactive),-1.91 (inactive),-3.39 (inactive),0.699 (inactive),0.748 (inactive),0.487 (inactive),0.293 (inactive),-1.43,-0.313
C=CC[C@@H]1C=C[C@H](ON=C[C@@H](OC)[C@H](C)C=CCC(=O)OC)[C@@H](CO)O1,-0.266,-0.54 (inactive),-0.709 (inactive),0.217 (inactive),-0.537 (inactive),1.17 (inactive),0.456 (inactive),0.732 (inactive),-0.707,0.32
CCOC(=O)CCN1C(=O)[C@H]2[C@H]3[C@H](O)[C@H](O)CC(=NOC[C@@H](O)COCc4ccco4)[C@H]3CC[C@H]2C1=O,-0.749,-11.7 (active),-0.0452 (inactive),-2.45 (inactive),0.0122 (inactive),-0.788 (inactive),0.558 (inactive),-0.899 (inactive),-0.424,0.123
CN(C)c1ccc(C(O)C2C=CC3C(=O)N(c4ccccc4)C(=O)C3N2Nc2ccccc2F)cc1 (stereo not given),-0.268,-1.77 (inactive),-0.234 (inactive),1.03 (inactive),0.657 (inactive),0.545 (inactive),-0.853 (inactive),-1.08 (inactive),-1.02,0.24
O=C1[C@H]2[C@H]3[C@H](O)[C@H](O)CC(=NOCc4ccccc4)[C@@H]3CC[C@H]2C(=O)N1C1CCCCC1,-0.116,-3.16 (inactive),-0.321 (inactive),0.35 (inactive),1.29 (inactive),0.594 (inactive),-0.315 (inactive),-0.881 (inactive),-0.456,-0.144
CCCCCCc1nc(CCCc2cc3c(c(CCCCCC)n2)[Si](C(C)C)(C(C)C)O[C@H]3c2ccccc2)cc2c1[Si](C(C)C)(C(C)C)O[C@H]2c1ccccc1,0.0054,1.33 (inactive),-0.582 (inactive),-0.347 (inactive),0.0793 (inactive),-0.879 (inactive),-0.631 (inactive),-0.981 (inactive),-0.465,-0.117
COc1ccc(COC(=O)NN=C2C[C@@H](O)[C@@H](O)[C@@H]3[C@@H]4C(=O)N(Cc5ccc6c(c5)OCO6)C(=O)[C@@H]4CC[C@@H]23)cc1,0.466,-0.839 (inactive),0.401 (inactive),-1.68 (inactive),2.55 (inactive),-1.83 (inactive),-0.459 (inactive),-0.279 (inactive),1.24,-0.0792
CC(C)CON=C1C[C@@H](O)[C@@H](O)[C@@H]2[C@@H]3C(=O)N(C[C@@H]4CCCO4)C(=O)[C@@H]3CC[C@H]12,0.511,-0.138 (inactive),-0.594 (inactive),-0.849 (inactive),0.884 (inactive),-0.776 (inactive),-0.353 (inactive),0.0723 (inactive),0.139,-0.174
C=C(COC)/C(=C/C[C@H](OC(=O)c1ccncc1)c1ccc(CO)o1)c1cc(C(=O)OC)ccc1OC,-0.0086,-0.154 (inactive),-0.486 (inactive),-1.02 (inactive),1.11 (inactive),-0.328 (inactive),-0.268 (inactive),0.0389 (inactive),0.343,-0.168
